Source: ChEMBL document CHEMBL1961873, “Compounds: GSK PKIS; Assays: Nanosyn kinase panel” (2012)

Tests used:
[1] = target: Tyrosine-protein kinase SYK (Homo sapiens) (UniProt P43405); details: at 1 µM
[2] = target: T1, Tyrosine-protein kinase Tec (Homo sapiens) (UniProt P42680); details: at 0.1 µM
T1 sequence (whole entry): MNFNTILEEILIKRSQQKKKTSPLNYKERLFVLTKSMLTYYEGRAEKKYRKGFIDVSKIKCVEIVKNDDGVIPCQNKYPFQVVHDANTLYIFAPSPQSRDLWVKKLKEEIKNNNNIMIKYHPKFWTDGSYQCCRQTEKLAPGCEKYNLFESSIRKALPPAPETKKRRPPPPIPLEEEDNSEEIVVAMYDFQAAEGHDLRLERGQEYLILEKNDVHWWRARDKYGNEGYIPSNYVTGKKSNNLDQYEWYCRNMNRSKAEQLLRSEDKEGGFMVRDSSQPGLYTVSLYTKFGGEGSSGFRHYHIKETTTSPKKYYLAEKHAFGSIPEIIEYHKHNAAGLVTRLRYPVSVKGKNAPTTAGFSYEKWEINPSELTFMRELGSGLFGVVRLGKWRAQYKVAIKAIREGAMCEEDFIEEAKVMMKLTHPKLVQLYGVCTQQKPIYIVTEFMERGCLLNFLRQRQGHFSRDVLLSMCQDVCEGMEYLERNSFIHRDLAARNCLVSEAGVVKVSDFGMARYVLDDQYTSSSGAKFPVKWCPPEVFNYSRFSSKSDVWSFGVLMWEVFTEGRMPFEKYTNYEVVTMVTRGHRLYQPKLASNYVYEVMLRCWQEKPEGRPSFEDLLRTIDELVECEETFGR

[3] = target: T1, Tyrosine-protein kinase Tec (Homo sapiens); details: at 1 µM
[4] = target: Angiopoietin-1 receptor (Homo sapiens) (UniProt Q02763); details: at 0.1 µM
[5] = target: Angiopoietin-1 receptor (Homo sapiens) (UniProt Q02763); details: at 1 µM
[6] = target: T2, Non-receptor tyrosine-protein kinase TNK1 (Homo sapiens) (UniProt Q13470); details: at 0.1 µM
T2 sequence (whole entry): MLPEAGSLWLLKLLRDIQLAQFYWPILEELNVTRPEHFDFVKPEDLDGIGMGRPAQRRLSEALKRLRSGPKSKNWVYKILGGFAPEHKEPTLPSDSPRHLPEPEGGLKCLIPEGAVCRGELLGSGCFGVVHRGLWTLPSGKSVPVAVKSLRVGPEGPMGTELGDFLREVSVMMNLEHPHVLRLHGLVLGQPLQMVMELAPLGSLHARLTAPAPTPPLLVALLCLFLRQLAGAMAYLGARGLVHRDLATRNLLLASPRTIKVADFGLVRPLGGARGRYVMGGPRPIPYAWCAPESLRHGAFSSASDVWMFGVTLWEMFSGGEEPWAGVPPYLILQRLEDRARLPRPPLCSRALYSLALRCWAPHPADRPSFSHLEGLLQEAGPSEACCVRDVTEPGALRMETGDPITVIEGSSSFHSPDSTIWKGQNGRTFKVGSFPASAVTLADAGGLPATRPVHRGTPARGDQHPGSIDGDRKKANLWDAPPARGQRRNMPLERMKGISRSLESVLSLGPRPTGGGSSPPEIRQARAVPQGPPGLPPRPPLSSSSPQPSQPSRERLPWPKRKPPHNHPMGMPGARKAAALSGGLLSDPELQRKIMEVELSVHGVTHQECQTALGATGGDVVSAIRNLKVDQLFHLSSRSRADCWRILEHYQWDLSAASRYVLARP

[7] = target: T2, Non-receptor tyrosine-protein kinase TNK1 (Homo sapiens); details: at 1 µM
[8] = target: Activated CDC42 kinase 1 (Homo sapiens) (UniProt Q07912); details: at 0.1 µM
[9] = target: Activated CDC42 kinase 1 (Homo sapiens) (UniProt Q07912); details: at 1 µM
[10] = target: High affinity nerve growth factor receptor (Homo sapiens) (UniProt P04629); details: at 0.1 µM
[11] = target: High affinity nerve growth factor receptor (Homo sapiens) (UniProt P04629); details: at 1 µM
[12] = target: BDNF/NT-3 growth factors receptor (Homo sapiens) (UniProt Q16620); details: at 0.1 µM
[13] = target: BDNF/NT-3 growth factors receptor (Homo sapiens) (UniProt Q16620); details: at 1 µM
[14] = target: NT-3 growth factor receptor (Homo sapiens) (UniProt Q16288); details: at 0.1 µM
[15] = target: NT-3 growth factor receptor (Homo sapiens) (UniProt Q16288); details: at 1 µM
[16] = target: T3, Tyrosine-protein kinase TXK (Homo sapiens) (UniProt P42681); details: at 0.1 µM
T3 sequence (whole entry): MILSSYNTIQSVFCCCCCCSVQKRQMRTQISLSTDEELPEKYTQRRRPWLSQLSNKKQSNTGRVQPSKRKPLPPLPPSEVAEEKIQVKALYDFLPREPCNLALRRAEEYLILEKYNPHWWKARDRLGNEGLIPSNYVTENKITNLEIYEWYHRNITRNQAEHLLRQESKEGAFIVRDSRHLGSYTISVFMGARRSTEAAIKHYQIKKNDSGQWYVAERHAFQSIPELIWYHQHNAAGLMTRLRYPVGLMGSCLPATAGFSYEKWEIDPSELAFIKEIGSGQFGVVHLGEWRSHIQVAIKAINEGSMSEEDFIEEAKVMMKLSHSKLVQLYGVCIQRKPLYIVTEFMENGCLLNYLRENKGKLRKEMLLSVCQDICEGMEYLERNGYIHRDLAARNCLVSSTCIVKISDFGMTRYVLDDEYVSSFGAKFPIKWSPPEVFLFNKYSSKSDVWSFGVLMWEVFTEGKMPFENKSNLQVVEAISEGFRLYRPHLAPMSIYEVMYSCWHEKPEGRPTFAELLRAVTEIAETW

[17] = target: T3, Tyrosine-protein kinase TXK (Homo sapiens); details: at 1 µM
[18] = target: Non-receptor tyrosine-protein kinase TYK2 (Homo sapiens) (UniProt P29597); details: at 0.1 µM;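 also: each value is a mean of the inhibition readings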
[19] = target: T4, Aurora kinase A (Homo sapiens) (UniProt O14965); details: at 0.1 µM;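 also: each reported value is a mean percent inhibition of Aurora-A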
T4 sequence (whole entry): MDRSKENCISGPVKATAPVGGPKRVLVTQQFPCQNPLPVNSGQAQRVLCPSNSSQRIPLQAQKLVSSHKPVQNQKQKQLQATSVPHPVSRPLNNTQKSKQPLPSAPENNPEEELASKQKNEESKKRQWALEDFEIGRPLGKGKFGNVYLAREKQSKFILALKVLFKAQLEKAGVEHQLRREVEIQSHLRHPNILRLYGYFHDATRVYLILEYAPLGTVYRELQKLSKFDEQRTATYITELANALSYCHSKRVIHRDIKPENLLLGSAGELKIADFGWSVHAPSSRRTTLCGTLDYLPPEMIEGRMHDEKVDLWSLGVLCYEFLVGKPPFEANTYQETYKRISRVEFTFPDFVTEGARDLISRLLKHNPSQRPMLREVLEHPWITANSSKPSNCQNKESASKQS

[20] = target: T5, Dual specificity protein kinase TTK (Homo sapiens) (UniProt P33981); details: at 1 µM;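 also: reported figures are mean TTK inhibition at 1 µM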
T5 sequence (whole entry): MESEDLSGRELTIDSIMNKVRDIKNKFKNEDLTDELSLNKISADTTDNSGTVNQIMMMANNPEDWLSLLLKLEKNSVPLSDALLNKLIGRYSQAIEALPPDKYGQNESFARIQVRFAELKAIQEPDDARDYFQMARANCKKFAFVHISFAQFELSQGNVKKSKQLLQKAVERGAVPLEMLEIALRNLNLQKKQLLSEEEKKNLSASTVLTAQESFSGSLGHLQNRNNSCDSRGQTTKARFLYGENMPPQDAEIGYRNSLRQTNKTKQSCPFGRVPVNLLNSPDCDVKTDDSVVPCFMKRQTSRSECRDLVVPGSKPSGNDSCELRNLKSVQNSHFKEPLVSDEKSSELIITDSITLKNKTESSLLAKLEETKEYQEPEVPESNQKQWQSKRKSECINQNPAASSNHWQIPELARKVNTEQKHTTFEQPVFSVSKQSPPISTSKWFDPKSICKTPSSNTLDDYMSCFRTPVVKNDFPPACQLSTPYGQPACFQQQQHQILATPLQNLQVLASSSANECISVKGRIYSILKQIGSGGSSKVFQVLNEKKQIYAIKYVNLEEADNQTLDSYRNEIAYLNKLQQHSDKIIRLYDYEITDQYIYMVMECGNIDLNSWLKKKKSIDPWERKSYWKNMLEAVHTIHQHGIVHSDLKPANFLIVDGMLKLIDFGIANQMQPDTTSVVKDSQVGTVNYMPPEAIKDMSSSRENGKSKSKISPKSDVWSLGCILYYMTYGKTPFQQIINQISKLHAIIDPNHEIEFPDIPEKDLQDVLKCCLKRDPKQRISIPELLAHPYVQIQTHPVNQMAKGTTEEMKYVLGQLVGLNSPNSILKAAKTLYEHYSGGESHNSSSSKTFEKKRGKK

High affinity nerve growth factor receptor (Homo sapiens), sequence (P04629 33-796 limits assumed): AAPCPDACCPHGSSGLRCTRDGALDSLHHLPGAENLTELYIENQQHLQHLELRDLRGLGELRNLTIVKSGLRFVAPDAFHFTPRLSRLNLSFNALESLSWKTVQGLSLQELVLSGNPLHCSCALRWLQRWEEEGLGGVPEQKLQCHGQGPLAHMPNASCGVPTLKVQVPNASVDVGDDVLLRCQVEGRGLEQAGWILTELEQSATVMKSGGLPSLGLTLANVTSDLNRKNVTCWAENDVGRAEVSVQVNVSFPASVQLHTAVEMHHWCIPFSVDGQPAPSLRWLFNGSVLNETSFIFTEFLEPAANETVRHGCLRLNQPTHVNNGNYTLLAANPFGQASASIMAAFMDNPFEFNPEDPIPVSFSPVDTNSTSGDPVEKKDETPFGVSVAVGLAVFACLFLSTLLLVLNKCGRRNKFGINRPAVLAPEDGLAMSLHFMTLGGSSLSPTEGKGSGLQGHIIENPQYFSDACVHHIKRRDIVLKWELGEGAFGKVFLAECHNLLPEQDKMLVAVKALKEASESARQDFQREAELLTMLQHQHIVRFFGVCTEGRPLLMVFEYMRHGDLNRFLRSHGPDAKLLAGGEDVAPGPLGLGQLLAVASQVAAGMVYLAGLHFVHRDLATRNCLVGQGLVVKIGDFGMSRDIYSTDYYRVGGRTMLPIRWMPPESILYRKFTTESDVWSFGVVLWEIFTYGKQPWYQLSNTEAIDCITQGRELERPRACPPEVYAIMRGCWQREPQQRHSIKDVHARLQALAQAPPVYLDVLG
Activated CDC42 kinase 1 (Homo sapiens), sequence (Q07912 whole entry, looked up): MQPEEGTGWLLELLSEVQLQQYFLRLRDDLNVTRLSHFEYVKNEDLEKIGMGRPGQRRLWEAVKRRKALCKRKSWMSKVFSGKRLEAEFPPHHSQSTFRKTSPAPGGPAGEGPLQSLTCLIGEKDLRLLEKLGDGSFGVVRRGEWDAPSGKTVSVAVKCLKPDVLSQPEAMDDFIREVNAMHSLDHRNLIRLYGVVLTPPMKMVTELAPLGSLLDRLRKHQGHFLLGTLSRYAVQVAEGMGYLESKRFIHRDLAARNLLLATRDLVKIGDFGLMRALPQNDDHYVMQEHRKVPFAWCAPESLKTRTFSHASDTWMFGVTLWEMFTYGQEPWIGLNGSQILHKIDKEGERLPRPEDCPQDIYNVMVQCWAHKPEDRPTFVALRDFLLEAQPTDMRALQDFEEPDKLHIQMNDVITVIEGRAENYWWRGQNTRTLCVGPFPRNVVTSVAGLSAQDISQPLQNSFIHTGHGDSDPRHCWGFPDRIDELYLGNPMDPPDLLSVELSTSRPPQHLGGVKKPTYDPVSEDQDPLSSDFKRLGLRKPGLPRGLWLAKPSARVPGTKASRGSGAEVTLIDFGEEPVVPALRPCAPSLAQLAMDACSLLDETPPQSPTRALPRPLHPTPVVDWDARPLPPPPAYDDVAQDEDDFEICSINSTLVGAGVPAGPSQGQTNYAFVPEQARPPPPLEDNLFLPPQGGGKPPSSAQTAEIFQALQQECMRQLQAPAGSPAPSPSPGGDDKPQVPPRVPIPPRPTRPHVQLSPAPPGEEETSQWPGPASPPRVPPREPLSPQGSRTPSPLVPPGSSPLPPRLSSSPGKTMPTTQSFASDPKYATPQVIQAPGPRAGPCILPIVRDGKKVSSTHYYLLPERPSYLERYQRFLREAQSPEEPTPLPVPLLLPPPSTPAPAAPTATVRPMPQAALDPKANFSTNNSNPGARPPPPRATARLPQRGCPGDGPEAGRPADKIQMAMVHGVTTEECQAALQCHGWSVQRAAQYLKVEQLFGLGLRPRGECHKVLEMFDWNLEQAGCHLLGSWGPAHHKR
BDNF/NT-3 growth factors receptor (Homo sapiens), sequence (Q16620 32-822 limits assumed): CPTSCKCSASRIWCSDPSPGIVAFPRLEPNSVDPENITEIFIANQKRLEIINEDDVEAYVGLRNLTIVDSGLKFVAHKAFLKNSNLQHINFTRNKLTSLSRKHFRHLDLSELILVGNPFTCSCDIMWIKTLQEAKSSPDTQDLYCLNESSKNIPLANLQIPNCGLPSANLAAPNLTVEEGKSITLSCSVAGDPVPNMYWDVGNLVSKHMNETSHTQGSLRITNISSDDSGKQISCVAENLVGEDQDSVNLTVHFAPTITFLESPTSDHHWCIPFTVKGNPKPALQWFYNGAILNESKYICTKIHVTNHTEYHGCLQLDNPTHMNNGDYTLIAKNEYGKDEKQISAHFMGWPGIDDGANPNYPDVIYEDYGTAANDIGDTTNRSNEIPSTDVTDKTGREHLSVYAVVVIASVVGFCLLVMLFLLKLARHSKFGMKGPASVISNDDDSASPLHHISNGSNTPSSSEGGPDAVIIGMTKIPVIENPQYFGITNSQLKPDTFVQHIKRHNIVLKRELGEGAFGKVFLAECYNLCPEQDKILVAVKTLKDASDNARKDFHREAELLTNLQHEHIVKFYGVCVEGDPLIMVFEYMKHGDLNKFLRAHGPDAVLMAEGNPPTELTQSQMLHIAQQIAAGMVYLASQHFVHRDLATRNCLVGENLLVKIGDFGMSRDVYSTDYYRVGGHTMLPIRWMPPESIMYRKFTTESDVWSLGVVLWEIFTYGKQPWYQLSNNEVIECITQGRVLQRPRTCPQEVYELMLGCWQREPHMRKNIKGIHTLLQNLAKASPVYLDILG
NT-3 growth factor receptor (Homo sapiens), sequence (Q16288 32-839 limits assumed): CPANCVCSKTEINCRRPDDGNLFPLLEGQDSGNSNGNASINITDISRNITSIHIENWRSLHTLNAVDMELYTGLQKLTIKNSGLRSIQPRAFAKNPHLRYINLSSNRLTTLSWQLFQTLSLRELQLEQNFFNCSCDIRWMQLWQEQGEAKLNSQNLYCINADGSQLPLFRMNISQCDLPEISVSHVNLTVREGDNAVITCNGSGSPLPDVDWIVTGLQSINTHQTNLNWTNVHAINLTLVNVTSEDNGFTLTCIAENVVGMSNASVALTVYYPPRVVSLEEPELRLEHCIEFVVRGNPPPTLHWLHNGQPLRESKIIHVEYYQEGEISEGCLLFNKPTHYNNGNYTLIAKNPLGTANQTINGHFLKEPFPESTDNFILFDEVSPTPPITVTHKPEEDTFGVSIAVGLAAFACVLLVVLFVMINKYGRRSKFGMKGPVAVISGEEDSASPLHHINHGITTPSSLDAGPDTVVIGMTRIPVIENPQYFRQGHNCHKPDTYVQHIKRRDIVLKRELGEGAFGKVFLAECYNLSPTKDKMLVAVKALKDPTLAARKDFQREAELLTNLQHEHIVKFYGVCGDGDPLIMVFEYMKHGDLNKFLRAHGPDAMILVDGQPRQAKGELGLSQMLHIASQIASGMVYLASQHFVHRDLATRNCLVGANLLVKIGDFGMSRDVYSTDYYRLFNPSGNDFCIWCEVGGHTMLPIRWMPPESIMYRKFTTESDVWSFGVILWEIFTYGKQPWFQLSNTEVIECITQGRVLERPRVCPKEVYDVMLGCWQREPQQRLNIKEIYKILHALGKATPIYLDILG
Non-receptor tyrosine-protein kinase TYK2 (Homo sapiens), sequence (P29597 whole entry): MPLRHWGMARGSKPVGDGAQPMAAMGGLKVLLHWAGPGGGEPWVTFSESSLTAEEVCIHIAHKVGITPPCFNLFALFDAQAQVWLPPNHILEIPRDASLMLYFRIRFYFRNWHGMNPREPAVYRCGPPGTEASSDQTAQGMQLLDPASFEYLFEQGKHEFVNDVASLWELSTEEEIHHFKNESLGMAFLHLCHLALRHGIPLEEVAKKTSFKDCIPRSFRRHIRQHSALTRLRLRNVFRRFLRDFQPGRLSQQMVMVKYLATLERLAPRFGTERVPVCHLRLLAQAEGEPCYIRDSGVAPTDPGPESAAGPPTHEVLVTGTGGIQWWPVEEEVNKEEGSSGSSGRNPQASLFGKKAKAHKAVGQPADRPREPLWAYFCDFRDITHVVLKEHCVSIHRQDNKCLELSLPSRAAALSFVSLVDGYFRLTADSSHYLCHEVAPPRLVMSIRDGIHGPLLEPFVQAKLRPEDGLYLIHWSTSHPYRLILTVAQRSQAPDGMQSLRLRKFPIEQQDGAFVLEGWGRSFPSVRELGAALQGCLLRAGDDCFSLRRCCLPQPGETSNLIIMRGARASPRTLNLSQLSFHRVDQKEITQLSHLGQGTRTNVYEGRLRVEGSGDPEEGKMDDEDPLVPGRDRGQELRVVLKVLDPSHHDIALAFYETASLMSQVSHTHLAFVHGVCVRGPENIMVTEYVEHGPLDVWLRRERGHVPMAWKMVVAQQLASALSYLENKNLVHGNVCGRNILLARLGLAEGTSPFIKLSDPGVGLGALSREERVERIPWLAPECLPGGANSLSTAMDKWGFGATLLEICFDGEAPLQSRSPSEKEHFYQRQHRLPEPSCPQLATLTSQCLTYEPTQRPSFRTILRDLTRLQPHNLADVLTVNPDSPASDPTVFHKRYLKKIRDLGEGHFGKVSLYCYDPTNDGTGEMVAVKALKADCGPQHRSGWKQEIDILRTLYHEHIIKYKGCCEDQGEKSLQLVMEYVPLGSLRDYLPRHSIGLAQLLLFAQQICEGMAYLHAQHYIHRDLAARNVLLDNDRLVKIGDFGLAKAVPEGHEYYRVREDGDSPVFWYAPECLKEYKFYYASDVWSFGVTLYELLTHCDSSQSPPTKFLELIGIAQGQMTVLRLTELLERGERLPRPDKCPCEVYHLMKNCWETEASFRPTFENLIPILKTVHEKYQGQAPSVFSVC

Row | Structure (SMILES) | inhibition [1] [%] | inhibition [2] [%] | inhibition [3] [%] | inhibition [4] [%] | inhibition [5] [%] | inhibition [6] [%] | inhibition [7] [%] | inhibition [8] [%] | inhibition [9] [%] | inhibition [10] [%] | inhibition [11] [%] | inhibition [12] [%] | inhibition [13] [%] | inhibition [14] [%] | inhibition [15] [%] | inhibition [16] [%] | inhibition [17] [%] | inhibition [18] [%] | inhibition [19] [%] | inhibition [20] [%]
1 | NS(=O)(=O)c1cccc(Nc2cc(-c3ccc(F)cc3)n[nH]2)c1 | -1 | 3.27 | 6.08 | 0.52 | 4.79 | 2.68 | 16.2 | 0.5 | 2.57 | 2.83 | 19.2 | 4.73 | 26.1 | 6.62 | 27.9 | 3.74 | 3.31 | -3.9 | 1.29 | –
2 | Cc1ccc(Nc2ccnc(Nc3cccc(C(N)=O)c3)n2)cc1O | 14.2 | 18 | 57.1 | 4.56 | 39.7 | 8.82 | 52.1 | 3.73 | 28.8 | 4.38 | 6.07 | 4.59 | 21.6 | 3.13 | 11.5 | 10.1 | 43.7 | -1.77 | 14.3 | 16.3
3 | NS(=O)(=O)c1ccc(N/N=C2\C(=O)Nc3ccc(Cl)cc32)cc1 | -3.16 | 4.2 | 6.14 | 0.79 | 3.42 | 3.04 | 20.5 | 0.4 | 3.7 | 3.01 | 17.9 | 5.72 | 34.7 | 9.02 | 42.3 | 3.22 | 4.96 | -4.4 | 3.86 | 45.1
4 | O=C1Nc2ccccc2/C1=C/Nc1ccc2[nH]c(=O)[nH]c2c1 | -5.15 | 9.34 | 13.8 | 5.76 | 9.19 | 4.65 | 21.3 | 1.41 | 4.86 | 11.6 | 53.9 | 26.2 | 72.7 | 26.2 | 74.2 | 6.68 | 7.08 | -6.64 | 6.9 | 38.8
5 | N#Cc1c(NC(=O)c2ccccc2F)sc2c1CCCC2 | 0.42 | -1.7 | 0.35 | -1.22 | 3.44 | -2.62 | -0.58 | -0.05 | 3 | -0.84 | -2.78 | -1.85 | -1.97 | 0.83 | -1.95 | -0.16 | 1.71 | 2.79 | -0.7 | 1.13
6 | Nc1ccc(C#Cc2cncnc2Nc2ccc(OCc3cccc(F)c3)c(Cl)c2)cc1 | -2.35 | -0.48 | 3.77 | 1.84 | 3.47 | -0.01 | – | 1.62 | 1.81 | 4.31 | 0.62 | 1.89 | 1.57 | 2.2 | 1.81 | -1.58 | 2.93 | 0.67 | 2.18 | 6.25
7 | C[C@@H](Oc1cc(-n2cnc3ccc(OCC4CCN(C)CC4)cc32)sc1C(N)=O)c1ccccc1C(F)(F)F | 0.25 | -1.52 | -0.1 | 5.78 | 32.4 | 3.21 | 30.3 | 5.42 | 46.1 | -0.37 | 0.72 | -0.51 | 1.01 | -0.61 | 0.64 | -1.27 | 1.35 | 2.67 | -0.53 | 1.44
